This is part of a sample that, as a whole, favours compounds with a hit. Of some 83,000 tested, about 20% had one in any assay.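 The test compound was applied at a single concentration to cells in 96-well plates for 48 hours, and percent growth was recorded.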 A number with no mark means an inactive call. The source made the active and inactive calls. Rule for the calls: active = growth percent below 10; inactive = the rest.

Some test systems named below: NCI-H23 lung; NCI-H226 lung; NCI-H322M lung; HOP-62 NSCLC; NCI-H460 lung; HOP-92 NSCLC; NCI-H522 lung; A549/ATCC NSCLC; 786-0 renal; COLO 205 colon; DU-145 prostate; K-562 leukemia; MALME-3M melanoma; MDA-MB-231 breast; SF-268 CNS; SF-295 CNS; SF-539 CNS; UACC-257 melanoma; M14 melanoma; RXF 393 renal.
Assay in all cases: NCI-60 one-dose screen, 48 h (100 = growth as untreated, 0 = no growth, -100 = all killed)
What all share (settings): 10 µM unless noted

Take `O=C(NC(=S)Nc1ccc(Cl)cc1)c1ccccc1`: the growth in the assay with NCI-H23 lung is 98.4%; with NCI-H226 lung, 108%; in the assay with NCI-H322M lung it was 107%; in the assay on HOP-62 NSCLC it was 96.6%; with NCI-H460 lung, 105%; in the assay with HOP-92 NSCLC, 85.8%. Further, the growth in the assay on NCI-H522 lung was 53%; with A549/ATCC NSCLC, 85.1%; in the assay with 786-0 renal, 90.9%; with COLO 205 colon, 132%; with DU-145 prostate, 103%; with K-562 leukemia, 73.2%. Moreover, the growth was 112% with MALME-3M melanoma; 96.3% in the assay with MDA-MB-231 breast; 114% in the assay on SF-268 CNS; 85.5% with SF-295 CNS; 103% with SF-539 CNS; 97% in the assay on UACC-257 melanoma. In addition, the growth with M14 melanoma was 100%.

Turning to `Nc1nc2ccc(CNc3ccc(C(=O)NC(CC(=O)O)C(=O)O)cc3)cc2c(=O)[nH]1` (configuration not stated), the growth in the assay with NCI-H23 lung was 31.7%; in the assay on NCI-H226 lung it was 57.4%; with NCI-H322M lung it was 55.7%; in the assay with HOP-62 NSCLC, 26.5%; in the assay on NCI-H460 lung it was 24.4%; with HOP-92 NSCLC it was 64.1%. Further, the growth in the assay with NCI-H522 lung was -0.0288% (active); in the assay with A549/ATCC NSCLC, 11%; with 786-0 renal, 7.57% (active); with COLO 205 colon it was 85.4%; in the assay with DU-145 prostate, 44.9%; in the assay with K-562 leukemia it was 12.2%. Moreover, the growth is 71.7% in the assay on MALME-3M melanoma; 120% in the assay on MDA-MB-231 breast; 40.1% with SF-268 CNS; 29.8% in the assay with SF-295 CNS; 38.4% in the assay with SF-539 CNS; 42.3% in the assay with UACC-257 melanoma. Besides, in the assay with M14 melanoma, the growth is 32.8%.

For the compound `Nc1ncnc2c1ncn2C1OC(COC(c2ccccc2)(c2ccccc2)c2ccccc2)C(O)C1O` (configuration not stated), the growth was 89.8% in the assay with NCI-H23 lung; 92.1% in the assay with NCI-H226 lung; 96.5% with NCI-H322M lung; 95.2% in the assay on HOP-62 NSCLC; 25.9% in the assay on NCI-H460 lung; 86.6% in the assay on HOP-92 NSCLC. For the same compound, the growth was 97.4% in the assay on NCI-H522 lung; 94.3% with A549/ATCC NSCLC; 99.1% in the assay on 786-0 renal; 99.4% in the assay with COLO 205 colon; 73% with DU-145 prostate; 82.3% with K-562 leukemia. Also, the growth with MALME-3M melanoma was 95.5%; with MDA-MB-231 breast it was 84.5%; in the assay on SF-268 CNS it was 100%; with SF-295 CNS, 48.1%; with SF-539 CNS, 103%; with UACC-257 melanoma it was 108%. Further, in the assay on M14 melanoma, the growth was 101%.

Consider `O=[N+]([O-])c1ccc(NS(=O)(=O)c2cc(Cl)ccc2Cl)c2ccccc12`, for which the growth was 32.5% in the assay with NCI-H23 lung; 65.7% in the assay on NCI-H226 lung; 68.4% in the assay on NCI-H322M lung; 65.7% in the assay with HOP-62 NSCLC; 46.6% in the assay with NCI-H460 lung; 8.11% (active) with HOP-92 NSCLC. The growth was 10.1% in the assay on NCI-H522 lung; 89.5% with A549/ATCC NSCLC; 62.9% in the assay with 786-0 renal; 73.6% in the assay with COLO 205 colon; 73% with DU-145 prostate; 43.2% in the assay on MALME-3M melanoma. Further, the growth in the assay with MDA-MB-231 breast is 71%; in the assay with RXF 393 renal, 42.6%; in the assay on SF-268 CNS, 47.9%; in the assay on SF-295 CNS, 37.7%; with SF-539 CNS it was 44.9%; in the assay with UACC-257 melanoma, 33.7%.

Turning to `CC1OC(n2c3ccccc3c3c4c(c5c6ccccc6[nH]c5c32)C(=O)N(CCN[C@@H]2CCC[C@H]2N)C4=O)CC(O)C1O` (some centres not stated), the growth is 13.2% with NCI-H23 lung; 17.4% in the assay on NCI-H226 lung; 25.4% in the assay on NCI-H322M lung; 5.12% (active) in the assay with HOP-62 NSCLC; -62% (active) with NCI-H460 lung; 72% with HOP-92 NSCLC. Besides, the growth is -9.89% (active) with NCI-H522 lung; 14.1% in the assay on A549/ATCC NSCLC; 32.2% with 786-0 renal; 1.5% (active) in the assay with COLO 205 colon; 31.8% with DU-145 prostate; 1.43% (active) in the assay on K-562 leukemia. The growth is 24.9% with MALME-3M melanoma; 16.4% in the assay with MDA-MB-231 breast; 33.7% with RXF 393 renal; 30.6% with SF-268 CNS; 8.14% (active) in the assay on SF-295 CNS; 17.8% in the assay with SF-539 CNS. The growth in the assay with UACC-257 melanoma is 29.8%; in the assay on M14 melanoma, 18.7%.

As to `COc1ccc(/C=C2\CS(=O)(=O)C/C(=C\c3ccc(OC)cc3)C2=O)cc1`, the growth in the assay with NCI-H23 lung is -49.3% (active); in the assay with NCI-H226 lung, -43.9% (active); in the assay on NCI-H322M lung it was 30.9%; in the assay on HOP-62 NSCLC it was -67.7% (active); in the assay on NCI-H460 lung, -52.6% (active); in the assay on HOP-92 NSCLC, -41.3% (active). In addition, the growth in the assay with NCI-H522 lung was -73.6% (active); in the assay on A549/ATCC NSCLC, -56.5% (active); with 786-0 renal it was -100% (active); with COLO 205 colon it was -70.6% (active); in the assay on DU-145 prostate, -44.2% (active); in the assay on K-562 leukemia it was -15.4% (active). Besides, the growth with MALME-3M melanoma is -23% (active); in the assay on MDA-MB-231 breast it was 8.06% (active); in the assay with SF-268 CNS, -24.7% (active); in the assay with SF-295 CNS, -14.4% (active); in the assay on SF-539 CNS, -54.6% (active); in the assay with UACC-257 melanoma, -80.5% (active). Further, the growth with M14 melanoma was -78.1% (active).

With `COc1ccc(-c2c(NC(=O)Nc3ccc(Cl)c(C(F)(F)F)c3)cnn2-c2ccc(S(N)(=O)=O)cc2)cc1`, the growth with NCI-H23 lung is 42.6%; with NCI-H226 lung, 75.8%; in the assay on NCI-H322M lung, 51%; with HOP-62 NSCLC it was 53.5%; in the assay on NCI-H460 lung, 9.7% (active); in the assay with HOP-92 NSCLC it was 0.848% (active). The growth is 43.7% with NCI-H522 lung; 39.2% in the assay on A549/ATCC NSCLC; 31.6% in the assay with 786-0 renal; 34.7% in the assay on COLO 205 colon; 53.5% with DU-145 prostate; 11.7% with K-562 leukemia. In addition, the growth is 34.2% in the assay with MALME-3M melanoma; 52.7% in the assay on MDA-MB-231 breast; 37.5% with SF-268 CNS; 38.6% in the assay on SF-295 CNS; 35.2% in the assay with SF-539 CNS; 34.9% in the assay on UACC-257 melanoma. The growth in the assay on M14 melanoma is 14.7%.

As to `CC(NCCC(c1ccccc1)c1ccccc1)c1ccccc1` (configuration not stated), the growth in the assay with NCI-H23 lung is 82%; in the assay on NCI-H226 lung it was 87.6%; in the assay on NCI-H322M lung it was 69.8%; in the assay with HOP-62 NSCLC, 97.8%; with NCI-H460 lung it was 11.6%; in the assay on HOP-92 NSCLC it was 43.3%. The growth in the assay on NCI-H522 lung is 74.8%; with A549/ATCC NSCLC it was 80.7%; in the assay on 786-0 renal it was 73.4%; in the assay with COLO 205 colon, -54.9% (active); with DU-145 prostate, 89.1%; in the assay on K-562 leukemia it was -44% (active). In addition, the growth with MALME-3M melanoma was 74.1%; with MDA-MB-231 breast, 83.8%; in the assay on SF-268 CNS it was 89.2%; in the assay with SF-295 CNS, 62.2%; in the assay on SF-539 CNS, 94.7%; in the assay with UACC-257 melanoma, 64.4%. Also, the growth with M14 melanoma is 71.8%.

These data come from PubChem BioAssay (NCI).
